According to PubChem BioAssay AID1845224 (National Center for Advancing Translational Sciences (NCATS), 2023):
Results filed as inconclusive are left out. Activity calls are given as the source filed them. The call rests on the fitted dose curve; in most records, active means well fitted curve in the direction sought with a large enough effect; inconclusive means small, poorly fitted or top-dose-only effect, or another doubt; inactive means no such curve, though single readings can be large or run the other way.

test system: NanoLuc luciferase (engineered Oplophorus gracilirostris luciferase); test: Confirmatory Nanoluciferase (NLuc) qHTS assay for identification of artifact compounds.; settings: secreted NLuc in S16 cell medium, luminescence, 5 min; series mostly up to 39 µM
Summary of the method: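 Conditioned medium from NLuc-expressing S16 cells (diluted 1:55) was incubated with compounds for 15 min at room temperature. Nano-Glo substrate (1:100) was then added, and luminescence was read after 5 min.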

Potency, inactive:
C[C@@H]1O[C@@H](O[C@@H]2[C@@H](O)[C@H](OCCc3ccc(O)c(O)c3)O[C@H](CO[C@@H]3O[C@H](CO)[C@@H](O)[C@H](O)[C@H]3O)[C@H]2OC(=O)/C=C/c2ccc(O)c(O)c2)[C@H](O)[C@H](O)[C@H]1O, Cc1c(Cl)cccc1NC(=O)N1CCOc2ccccc21, CN1C(=O)Cc2cc(S(=O)(=O)NCc3ccccc3Cl)ccc21, O=C(Nc1ccc2oc(-c3cccnc3)nc2c1)c1cc2ccccc2o1, COc1ccc(C2Nc3ccccc3C(=O)N2Cc2ccccc2)cc1Oc1ccc(NC(C)=O)cc1 (stereo not given), CCN(CC)CCNC(=O)c1nn(C)c2c1CS(=O)(=O)c1ccccc1-2, COc1ccc(Cn2c(CCC(=O)Nc3cc(C)cc(C)c3)nc3cccnc32)cc1, Cc1ccc(C)c(N2CCN(C(=O)c3ccc(Nc4nc5ccccc5n5nnnc45)cc3)CC2)c1, COC(=O)CCC(C)C1CCC2C3CC[C@H]4CC(O)CC[C@@]4(C)C3CC(O)[C@]12C (stereo not given in full), CSc1ccc2nc(Nc3nnc(-c4cccs4)o3)sc2c1, Cc1ccc(C(=O)Nc2onc3c2CCCC3)cc1, COc1ccc(-c2noc(N3CCC(C(=O)N4CCN(c5cccc(C)c5C)CC4)CC3)n2)cc1, COc1ccc(-c2nc3cccc(C)n3c2Nc2ccc(C)cc2)cc1, COC(=O)C1=C[C@@H](C(=O)OC)C2C3=C(C(=O)[C@]2(C)NC(=O)c2ccccc2)[C@H](C)n2c(=O)n(C)c(=O)n2[C@@H]3C1 (stereo not given in full), COc1ccc(NC(=O)c2csnn2)cc1Cl
